Drawing on PubChem BioAssay (NCATS), this text covers Potency for 50 compounds.

Molecules are shown by their SMILES. Results filed as inconclusive are left out. The source made the active and inactive calls. Calls come from the whole dose curve; as a rule, active = well fitted curve in the direction sought with a large enough effect; inconclusive = small, poorly fitted or top-dose-only effect, or another doubt; inactive = no such curve, though single readings can be large; an effect the other way counts as inactive or inconclusive.

Experiment [1] in a line: qHTS of pediatric cancer cell lines to identify multiple opportunities for drug repurposing: Primary screen for control Hh wild type fibroblast cells (AID 1347106). Note: nearly all actives have a fitted effect of over 55% in size. Note: potency is the fitted concentration of half-maximal effect. The gist of the method: (§1)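 Viability after 48 h compound treatment at 37C, 500-1,000 cells/well, read as ATP luminescence with CellTiter-Glo. Primary screens used 11-point (MIPE, 0.78 nM-46 µM) or 8-point (NPC, 0.59 nM-46 µM) final concentrations; follow-up screens used 11-point dilutions.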

The nature of experiment [2]: qHTS of pediatric cancer cell lines to identify multiple opportunities for drug repurposing: Primary screen for Rh30 cells (AID 1347107). Note: series mostly up to about 46 µM; nearly all actives have a fitted effect of over 75% in size. The gist of the method: as §1
Experiment [3] is described as follows: qHTS of pediatric cancer cell lines to identify multiple opportunities for drug repurposing: Primary screen for Rh41 cells (AID 1347108).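 Note: series mostly up to about 46 µM; luminescence drop marks cytotoxic hits; nearly all actives have a fitted effect of over 70% in size.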 Put shortly: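 Primary screen of approved and investigational compounds on cells in growth media at 37 degrees C, 5% CO2. MIPE set at 11-point and NPC set at 8-point dilutions; viability scored by ATP-based luminescence at 48 hours.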
Background: Quantitative high-throughput screening tests each substance at several concentrations.

For the compound `Cc1ccc(O)c([C@H](CCN(C(C)C)C(C)C)c2ccccc2)c1`, the Potency entry in experiment [1], in experiment [2] and in experiment [3] was “inactive” each time.

Take `C#C[C@]1(OC(C)=O)CC[C@H]2[C@@H]3CCC4=C/C(=N/O)CC[C@@H]4[C@H]3CC[C@@]21CC`: the Potency entry in experiment [1] and in experiment [2] was “inactive” in each case.

As for `O=C1[C@H](CC[C@H](O)c2ccc(F)cc2)[C@@H](c2ccc(O)cc2)N1c1ccc(F)cc1`, the Potency entry in experiment [1] is “inactive”.

In the case of `CC(C)(C)NC[C@H](O)COc1cccc2c1CCCC2=O`, the Potency entry in experiment [1] and in experiment [2] was “inactive” throughout.

On to `CCCCCCCCNC(C)C(O)c1ccc(SC(C)C)cc1` (stereo unspecified), for which the Potency result in experiment [1] was “inactive”.

With `O=C(N/N=C/c1ccc([N+](=O)[O-])o1)c1ccc(O)cc1`, the Potency result in experiment [1] and in experiment [2] was “inactive” in each case.

`CCO[C@@H]1O[C@H](C(COCc2ccccc2)OCc2ccccc2)[C@H](OCc2ccccc2)[C@H]1O` (stereo partly specified): the Potency result in experiment [1] and in experiment [2] was “inactive” in each case.

Turning to `O=C1OC(CN2CCOCC2)CN1/N=C/c1ccc([N+](=O)[O-])o1` (stereo unspecified), the Potency entry in experiment [1], in experiment [2] and in experiment [3] was “inactive” throughout.

Regarding `CN1CCN(c2c(F)cc3c(=O)c(C(=O)O)cn4c3c2SCC4)CC1`, the Potency result in experiment [1], in experiment [2] and in experiment [3] was “inactive” throughout.

For `CN1CCc2cccc3c2[C@H]1Cc1ccc(O)c(O)c1-3`, the Potency result in experiment [1] was “inactive”.

Consider `CCN(CC)CCNc1ccc(CO)c2sc3ccccc3c(=O)c12`, for which, in experiment [1], the Potency was 18.8 µM (active). Further, the Potency entry in experiment [2] was “inactive”.

Turning to `Oc1ccc(Cl)cc1Cc1cc(Cl)ccc1O`, the Potency result in experiment [1] was “inactive”.

On to `CCOC(=O)c1ccc(N)cc1`, for which the Potency result in experiment [1], in experiment [2] and in experiment [3] was “inactive” throughout.

On to `C[C@]12CCC(=O)C=C1C=C[C@@H]1[C@@H]2CC[C@@]2(C)[C@H]1CC[C@@]21CCC(=O)O1`, for which the Potency result in experiment [1] was “inactive”.

With `O=c1[nH]c(=O)n([C@H]2C[C@H](O)[C@@H](CO)O2)cc1F`, the Potency result in experiment [1] was “inactive”.

Turning to `CN(C)CCC[C@@]1(c2ccc(F)cc2)OCc2cc(C#N)ccc21`, the Potency entry in experiment [1], in experiment [2] and in experiment [3] was “inactive” throughout.

Regarding `Oc1c(Cl)cc(Cl)c(Cl)c1Cc1c(O)c(Cl)cc(Cl)c1Cl`, the Potency entry in experiment [1] and in experiment [2] was “inactive” each time.

In the case of `O=C(Nc1ncc([N+](=O)[O-])s1)c1cccs1`, in experiment [1], the Potency result was “inactive”.

For `O=C(Nc1ccccc1)OCC(CN1CCCCC1)OC(=O)Nc1ccccc1` (stereo unspecified), the Potency entry in experiment [1] and in experiment [2] was “inactive” each time.

As to `CC(=O)Nc1ccc(OCC(O)CNC(C)C)cc1` (stereo unspecified), the Potency result in experiment [1] and in experiment [2] was “inactive” throughout.

On to `Cc1ncc(CO)c(C=O)c1O`, for which the Potency entry in experiment [1], in experiment [2] and in experiment [3] was “inactive” each time.

Turning to `O[C@@H](c1cc(C(F)(F)F)nc2c(C(F)(F)F)cccc12)[C@H]1CCCCN1`, the Potency entry in experiment [1] was “inactive”.

As to `CCCN(CCC)S(=O)(=O)c1ccc(C(=O)O)cc1`, the Potency result in experiment [1], in experiment [2] and in experiment [3] was “inactive” each time.

As to `CNCCCCOc1ccccc1Cc1ccccc1`, the Potency result in experiment [1] was “inactive”.

Turning to `C#C[C@]1(O)CC[C@H]2[C@@H]3CCc4cc(OC)ccc4[C@H]3CC[C@@]21C`, the Potency entry in experiment [1], in experiment [2] and in experiment [3] was “inactive” each time.

Regarding `Cc1cc(-c2ccccc2)nnc1NCCN1CCOCC1`, the Potency result in experiment [1] and in experiment [2] was “inactive” in each case.

On to `CN1CCC[C@@H]1CCO[C@](C)(c1ccccc1)c1ccc(Cl)cc1`, for which the Potency entry in experiment [1] and in experiment [2] was “inactive” in each case.

On to `CC(C)n1c(/C=C/[C@@H](O)C[C@@H](O)CC(=O)O)c(-c2ccc(F)cc2)c2ccccc21`, for which, in experiment [1], the Potency result was “inactive”.

Take `Cc1ccc2c(Br)cc(Br)c(O)c2n1`: the Potency entry in experiment [1] was “inactive”.

`CC[C@]12CCCN3CCc4c(n(c5ccccc45)C(=O)C1)[C@@H]32`: the Potency entry in experiment [1] was “inactive”.

On to `C=C[C@H]1CN2CC[C@H]1C[C@H]2[C@H](O)c1ccnc2ccc(OC)cc12`, for which the Potency entry in experiment [1], in experiment [2] and in experiment [3] was “inactive” throughout.

As for `CCOC(=O)[C@@](C)(N)Cc1ccc(O)c(O)c1`, in experiment [1], the Potency entry was “inactive”.

Consider `CC(=O)O[C@H]1C[C@@H]2CC[C@@H]3[C@H](CC[C@@]4(C)[C@H]3C[C@H]([N+]3(C)CCCCC3)[C@@H]4OC(C)=O)[C@@]2(C)C[C@@H]1N1CCCCC1`, for which the Potency result in experiment [1], in experiment [2] and in experiment [3] was “inactive” throughout.

In the case of `CCc1nn(CCCN2CCN(c3cccc(Cl)c3)CC2)c(=O)n1CCOc1ccccc1`, the Potency result in experiment [1] and in experiment [2] was “inactive” each time.

In the case of `CC(=O)O[C@]1(C(C)=O)CC[C@H]2[C@@H]3C=C(Cl)C4=CC(=O)CC[C@]4(C)[C@H]3CC[C@@]21C`, the Potency entry in experiment [1] was “inactive”.

As to `CC(=O)OCC1=C(C(=O)O)N2C(=O)[C@@H](NC(=O)CSc3ccncc3)[C@H]2SC1`, the Potency result in experiment [1], in experiment [2] and in experiment [3] was “inactive” in each case.

For the compound `CCc1cc(Cl)c(OC)c(C(=O)NC[C@@H]2CCCN2CC)c1O`, the Potency result in experiment [1], in experiment [2] and in experiment [3] was “inactive” throughout.

Take `Clc1cccc(C(c2ccc3nc[nH]c3c2)n2ccnc2)c1` (stereo unspecified): the Potency entry in experiment [1], in experiment [2] and in experiment [3] was “inactive” each time.

For the compound `COc1ccc(-c2cc(C(F)F)nn2-c2ccc(S(N)(=O)=O)cc2)cc1F`, the Potency entry in experiment [1], in experiment [2] and in experiment [3] was “inactive” each time.

Take `OC[C@H]1O[C@@H](Oc2ccc(O)cc2)[C@H](O)[C@@H](O)[C@@H]1O`: the Potency entry in experiment [1], in experiment [2] and in experiment [3] was “inactive” throughout.

Take `Nc1nc(-c2ccccc2)c(Br)c(=O)[nH]1`: the Potency entry in experiment [1], in experiment [2] and in experiment [3] was “inactive” each time.

Take `N[C@H](C(=O)O)[C@@H](O)c1ccc(O)c(O)c1`: the Potency result in experiment [1], in experiment [2] and in experiment [3] was “inactive” in each case.

Take `C/C=C/c1ccc(O)c(OC)c1`: the Potency entry in experiment [1], in experiment [2] and in experiment [3] was “inactive” in each case.

Turning to `CC(C)(C)CC(C)(C)c1ccc(O)c(-n2nc3ccccc3n2)c1`, the Potency entry in experiment [1], in experiment [2] and in experiment [3] was “inactive” throughout.

`COc1ccc(/C=N/NC(=O)c2ccncc2)cc1OC`: the Potency entry in experiment [1], in experiment [2] and in experiment [3] was “inactive” each time.

For `CCC1Nc2cc(Cl)c(S(N)(=O)=O)cc2S(=O)(=O)N1` (stereo unspecified), the Potency result in experiment [1], in experiment [2] and in experiment [3] was “inactive” each time.

Take `CN(C)CCOC(c1ccc(Cl)cc1)c1ccccn1` (stereo unspecified): the Potency result in experiment [1], in experiment [2] and in experiment [3] was “inactive” each time.

As to `CC1(COc2ccc(CC3SC(=O)NC3=O)cc2)CCCCC1` (stereo unspecified), the Potency result in experiment [1], in experiment [2] and in experiment [3] was “inactive” throughout.

As for `CC(C)CCCC(C)N` (stereo unspecified), the Potency entry in experiment [1], in experiment [2] and in experiment [3] was “inactive” throughout.

For the compound `COc1ccc2c(c1)c1c3n2CCN(C)C3=NCC1`, the Potency entry in experiment [1], in experiment [2] and in experiment [3] was “inactive” in each case.
